# TDP1 inh: qHTS Assay for Inhibitors of Tyrosyl-DNA Phosphodiesterase (TDP1); recombinant TDP1, AlphaScreen DNA substrate cleavage; Potency, µM (doses to about 130 µM), inactives show at the highest dose activity change, negative = inhibition, most hits filed as inhibitors; hit rate 0.28% among 350,000; Tyrosyl-DNA phosphodiesterase 1 (Homo sapiens), Q9NUW8; also: potency is read from the fitted curve at half-maximal effect; % is scaled to controls: 0 for no effect and ±100 for the full control effect; nearly all actives have a fitted effect of over 40% in size
# Target sequence (Q9NUW8 whole entry, looked up): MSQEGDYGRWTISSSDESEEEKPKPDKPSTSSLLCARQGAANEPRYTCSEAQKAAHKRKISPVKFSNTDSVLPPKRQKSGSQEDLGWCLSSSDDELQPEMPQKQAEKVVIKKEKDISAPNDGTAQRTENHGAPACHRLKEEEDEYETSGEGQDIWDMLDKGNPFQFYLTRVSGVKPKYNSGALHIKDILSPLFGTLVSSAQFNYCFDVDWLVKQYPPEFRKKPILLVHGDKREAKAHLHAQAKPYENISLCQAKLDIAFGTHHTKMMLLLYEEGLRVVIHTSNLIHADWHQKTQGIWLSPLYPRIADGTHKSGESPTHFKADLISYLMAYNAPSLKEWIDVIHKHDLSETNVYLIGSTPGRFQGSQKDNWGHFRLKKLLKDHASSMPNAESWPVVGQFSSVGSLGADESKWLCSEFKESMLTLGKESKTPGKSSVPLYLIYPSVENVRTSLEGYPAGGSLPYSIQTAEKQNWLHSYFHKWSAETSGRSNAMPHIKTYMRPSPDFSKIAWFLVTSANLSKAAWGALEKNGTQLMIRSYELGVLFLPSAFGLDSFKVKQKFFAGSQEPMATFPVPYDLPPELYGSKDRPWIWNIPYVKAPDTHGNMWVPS
#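 E. coli-derived human Tdp1, 1 nM final. Cpd preinc 15 min RT; substrate 15 nM final, 5 min RT; AS bead mix 10 ug/ml final, 10 min RT. Signal loss = tyrosine-FITC cleavage. No-enzyme wells = max signal.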
# miR-21 act: qHTS Assay for Modulators of miRNAs and/orActivators of miR-21 | HeLa miR-21 FLuc reporter, luciferase, 48 h | 340,000 tested, under 10 active | AID 2288, 2010 | Potency, µM (top dose mostly 38.3 µM), for the others: at the top dose activity change, positive = activation, usual class: activators;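 also: % of control where 0% means no effect; miR-21 action dims this reporter so a rising signal means less miR-21 action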
#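 Using DMEM plus 10% FBS, HeLa miR-21-FLuc cells are incubated with test compounds (final up to about 40uM) for 48 hours; firefly luciferase signal is then imaged following reagent-mediated lysis.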
# DT40 TDP1 CPT: qHTS for Inhibitors of human tyrosyl-DNA phosphodiesterase 1 (TDP1): qHTS in cells in presence of CPT; hit rate 12% among 420,000; Potency, µM (top dose mostly 46.2 µM), for the others: at the highest dose activity change, negative = growth inhibition, usual class: inhibitors; chicken DT40 Tdp1-/-;hTDP1 cells + 20 nM CPT, ATP luminescence, 48 h; AID 686979, 2013; also: potency is read from the fitted curve at half-maximal effect; % is scaled to controls: 0 for no effect and ±100 for the full control effect; nearly all actives have a fitted effect of over 55% in size
#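 Chicken DT40 Tdp1-/- cells stably complemented with human TDP1 were seeded at 400 cells/well in medium containing 20 nM camptothecin, exposed to pin-transferred compounds, and grown at 37 °C for at least 48 hr. Viability was read as ATP luminescence.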
# TDP1 cell noCPT: qHTS for Inhibitors of human tyrosyl-DNA phosphodiesterase 1 (TDP1): qHTS in cells in absence of CPT; DT40 Tdp1-/- hTDP1 cells, no CPT, ATP luminescence, 48 h; Potency, µM (doses to about 46.2 µM), inactives show top-dose activity change, negative = growth inhibition, hits mostly inhibitors; hit rate 15% among 420,000; AID 686978, 2013; also: potency is read from the fitted curve at half-maximal effect; % is scaled to controls: 0 for no effect and ±100 for the full control effect; nearly all actives have a fitted effect of over 55% in size
#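 Luminescent ATP content (CellTiter-Glo) served as the growth readout. Knockout chicken DT40 cells expressing human TDP1 were exposed to compounds without camptothecin for a minimum 48 hr at 37 °C.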
# uPA surface inh: qHTS for Inhibitors of Cell Surface uPA Generation; hit rate 0.31% among 330,000; cell surface uPA generation assay, qHTS; Potency, µM (top dose mostly 38.3 µM), inactives show at the top dose activity change, negative = inhibition, hits mostly inhibitors; AID 540303, 2011; active = well fitted inhibition curve with a large enough effect; inconclusive = small, poorly fitted or top-dose-only effect; inactive = no such curve, though single readings can be large or run the other way; tested in mouse RAW 264.7 cells; also: potency is read from the fitted curve at half-maximal effect; % is scaled to controls: 0 for no effect and ±100 for the full control effect; nearly all actives have a fitted effect of over 55% in size
# * marks the source's active call; other numbers are inactive results; ? = inconclusive; nt = no result shown; ! = not confirmed by another sample; [ ] = another dose, or the depositor's remark. Rows were chosen to be rich in hits. Some 16% of all compounds tested hit in one or more screens of this group. Unless noted, calls follow the shape of the dose curve; as a rule, active = well fitted curve in the direction sought with a large enough effect; inconclusive = small, poorly fitted or top-dose-only effect, or another doubt; inactive = no such curve, though single readings can be large; an effect the other way counts as inactive or inconclusive.
SMILES,TDP1 inh,miR-21 act,DT40 TDP1 CPT,TDP1 cell noCPT,uPA surface inh
COc1cc2[nH]c(=O)n(Cc3ccc(C(=O)N4CCN(c5ccc(Cl)cc5)CC4)cc3)c(=O)c2cc1OC,3%,?,3.3µM*,2.9µM*,nt
COc1ccccc1OCCCn1cc(C(=O)c2ccco2)c2ccccc21,0%,-7%,18µM*,?,-6%
CCC(=NCc1ccco1)c1c(O)n(C2CCCCC2)c(=O)[nH]c1=O,2%,-13%,23µM*,?,-5%
CC1(C)C(O)CC(O)[C@]2(C)C1CC(O)[C@]1(C)C2CC[C@@]2(C)C(c3ccoc3)OC(=O)C3O[C@]312 (stereo partly specified),5%[56.1 µM],nt,?,-21%,nt
C[C@H](CN1CCOCC1)C(C(=O)N1CCCC1)(c1ccccc1)c1ccccc1,nt,nt,?,42µM*,nt
CC(C)(OOC1(c2ccccc2)NC(=O)c2ccccc21)c1ccccc1 (stereo unspecified),nt,nt,?,18µM*,nt
[Cl-].[Cl-].[Hg+2],35µM*,nt,0.75µM*,0.34µM*,nt
C=CCCl,9%,nt,nt,nt,nt
CCOc1cc2[nH]c(=O)n(CCCCC(=O)N3CCN(c4ccccc4)CC3)c(=O)c2cc1OCC,1%,-7%,?,5.2µM*,nt
O=C(Nc1ccc2c(c1)OCCO2)c1cccn(Cc2cccc(F)c2)c1=O,3%,-18%,21µM*,23µM*,nt
C[C@H](CO)N1C[C@H](C)[C@@H](CN(C)C(=O)NC2CCCCC2)Oc2c(NC(=O)Nc3ccc4c(c3)OCO4)cccc2C1=O,0%,nt,?,?,9%
Cc1ccc(C)c(CN2C(=O)c3ccccc3S(=O)(=O)c3ccc(C(=O)N4CCCCCC4)cc32)c1,-3%,23%,?,?,nt
Cc1ncc(CN2CCCC(C(=O)c3sccc3C)C2)s1 (stereo unspecified),3%,4%,?,-20%,-4%
COC(=O)CCCC(NC(=S)N1CC2C[C@@H](C1)Cn1c2cccc1=O)C(=O)OC (stereo partly specified),nt,0%,0%,18%,1%
Cc1cccc2c(N=NC(=O)c3ccc(NS(=O)(=O)c4cccs4)cc3)c(O)[nH]c12,50µM*,nt,?,?,?
COc1cc(N)c(Cl)cc1C(=O)N[C@@H]1CN2CCC1CC2,11%[56.1 µM],nt,nt,nt,nt
CN1CCC(N(C)c2ncnc3ccc(Br)cc23)CC1,8%,-6%,?,?,8%
CCCCC[C@H]1CCCCC[C@H](O)C[C@H](O)[C@@H](O)/C=C/C(=O)O1,nt,nt,23µM*,21µM*,nt
CN(CCC(N)CC(=O)NC1C=CC(n2ccc(N)nc2=O)OC1C(=O)O)C(=N)N (stereo unspecified),10%[56.1 µM],nt,?,-20%,nt
C[C@H]1C(=O)O[C@@H]2CCN3CC=C(COC(=O)[C@](C)(O)[C@]1(C)O)[C@H]23,3%,nt,12µM*!,?,-14%
COC(=O)C1=C(C(=O)OC)SC2(S1)C(C(=O)OC)=C(C(=O)OC)Sc1c2ssc1=O,nt,nt,0.092µM*,0.18µM*,-8%
C[C@H](CO)N1C[C@H](C)[C@@H](CN(C)Cc2ccc(-c3ccccc3)cc2)Oc2c(NC(=O)c3ccncc3)cccc2C1=O,8%,nt,16µM*,23µM*,?
CN1CC[C@@]2(C)c3cc(O)ccc3N(C)[C@@H]12,6%,nt,5.8µM*,7.3µM*,?
O=C(c1cn(Cc2ccccc2F)c2ncccc12)C(F)(F)F,nt,-11%,-2%,-25%,2%
O=C(c1cc(C(=O)NCc2ccc(Cl)cc2)c(=O)n(Cc2ccc(Cl)cc2)c1)c1cc(F)ccc1O,4%,2%,?,?,1%
SMILES,TDP1 inh,miR-21 act,DT40 TDP1 CPT,TDP1 cell noCPT,uPA surface inh
CC(C)=CCc1c(O)cc2c(c1O)C(=O)CC(c1ccc(O)cc1)O2 (stereo unspecified),nt,-10%,16µM*,23µM*,-8%
C#CCOC(C(=O)OCCN(C)C)(c1ccccc1)c1ccccc1,nt,nt,21µM*,12µM*,nt
CNC(=O)c1cccn(Cc2cccc(C(F)(F)F)c2)c1=O,0%,12%,-8%,?,0%
CC1CC(C)CN(S(=O)(=O)c2ccc3c(c2)oc(=O)n3CC(=O)N(C)Cc2ccccc2)C1 (stereo unspecified),nt,2%,?,?,-9%
Cc1cc(OC(=O)c2cccs2)c2c3c(c(=O)oc2c1)CCCC3,3%,-5%,18µM*,5.2µM*,16%
Clc1ccc(CS[C@@H](Cn2ccnc2)c2ccc(Cl)cc2Cl)cc1,22%[21 µM],nt,nt,nt,nt
CC1(C)C[C@H]2C=C(C=O)[C@]3(C=O)C[C@]3(C)[C@H]2C1,3%,24%,0.92µM*,0.82µM*,2.2µM*
Cc1ccc(C(=O)N2CCc3cc(CNC(=O)c4ccnn4C)ccc32)cc1,-1%,26%,5.8µM*,9.2µM*,nt
CCC(c1nnnn1C(C)(C)C)N1CCC2(CC1)C(=O)NCN2c1ccccc1 (stereo unspecified),nt,nt,-28%,?,nt
CC(=O)Oc1ccc(/C=C/c2cc(OC(C)=O)cc(OC(C)=O)c2)cc1,3%,nt,?,12µM*,nt
Cc1ccc(C[n+]2c(-c3ccc(C)cc3)cc(-c3ccc(C)cc3)cc2-c2ccc(C)cc2)cc1,8%,nt,0.92µM*,0.58µM*,?
CCC(c1nnnn1-c1ccc(OC)cc1)N1CCC2(CC1)C(=O)NCN2c1ccccc1 (stereo unspecified),nt,nt,?,10µM*,nt
COC(=O)C1C(O)CC2CCC1N2C (stereo unspecified),2%,nt,7%,-5%,7%
COc1cc(/C=C2\C[C@H]3[C@@H]4CC=C5C[C@@H](N6CCCC6)CC[C@]5(C)[C@H]4CC[C@]3(C)[C@H]2O)cc(OC)c1OC,nt,nt,15µM*,5.2µM*,1%
CCOC(=O)C1(CCOc2ccccc2)CCN(Cc2cccc(O)c2)CC1,nt,17%,?,?,1%
C[C@@H]1CN([C@@H](C)CO)C(=O)c2cc(NC(=O)CCC(F)(F)F)ccc2O[C@H]1CN(C)Cc1ccc(Cl)c(Cl)c1,1%,nt,21µM*,?,?
Clc1ccc(N2CC2c2ccncc2)cc1 (stereo unspecified),nt,-5%,?,?,0%
CC(C)CC(N)c1csc(NC(=O)Nc2ccccc2-c2ccccc2)n1 (stereo unspecified),nt,nt,23µM*,18µM*,nt
O=C(CN1CCN(C(=O)COc2cccc(F)c2)CC1)Nc1ccc(Cl)c(C(F)(F)F)c1,2%,nt,21µM*,5.2µM*,-19%
CCN1C[C@]2(COC)CC[C@H](O)[C@@]34[C@@H]5C[C@H]6[C@@H](OC)[C@H]5[C@](O)(C[C@@H]6OC)[C@@](O)([C@@H](OC)[C@H]23)[C@@H]14,6%[56.1 µM],nt,nt,nt,nt
COc1cccc(C(=O)C2CN(C)CC2c2ccc(Cl)cc2)c1 (stereo unspecified),-3%,3%,?,?,nt
CCCCCn1c(=O)c(C(=O)Nc2cc(C)ccn2)c(O)c2ccccc21,nt,-19%,7.3µM*,7.3µM*,-1%
